# Shown are actives, neighbours in structure and some others; about 7.3% of the full set was active somewhere.
# HCMV inh: inhibitors of human cytomegalovirus; HFF cells, HCMV-luciferase reporter, 72 h; stronger effect = lower value; activity change, negative = inhibition, % at 57.5 µM; actives 4.5% (n = 410,000); AID 1259415; in the data active means activity change below about -60%; inconclusive means no clear call, values can overlap the other calls; inactive means above about -39%
#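 Screen run at 2 compound doses on HFFs infected with reporter HCMV, MOI 1 PFU/cell. Luciferase activity from cell lysates at 72 h post infection gave inhibition relative to buffer-only and Salinomycin wells.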
# Vaccinia mCherry: inhibitors of vaccinia virus infection (mCherry reporter signal). Vaccinia virus mCherry reporter infection, fluorescence. Potency, µM (top dose mostly 36.5 µM), without a hit: top-dose activity change, negative = inhibition, actives largely listed as inhibitors. actives 0.63% (n = 310,000); calls by dose curve; tested in A549 cells; further: potency means the concentration at half of the fitted maximal effect; nearly all actives have a fitted effect of over 35% in size
# Vaccinia Venus: inhibitors of vaccinia virus (Venus reporter) | Potency, µM (top dose mostly 36.5 µM), without a hit: at the highest dose activity change, negative = inhibition, usual class: inhibitors | actives 0.46% (n = 330,000) | Vaccinia virus Venus reporter expression, fluorescence; calls by dose curve; tested in A549 cells; further: potency means the concentration at half of the fitted maximal effect; nearly all actives have a fitted effect of over 30% in size
# HCV inhibitor: blocks hepatitis C virus | Potency, µM (titrated, usually from 41.8 µM), for the others: top-dose activity change, negative = inhibition, usual class: inhibitors | actives 3.4% (n = 340,000) | Huh7.5.1 HCVcc-Cre infection, luciferase reporter, 44 h; active means well fitted inhibition curve with a large enough effect; inconclusive means small, poorly fitted or top-dose-only effect, or another doubt; inactive means no such curve, though single readings can be large or run the other way; further: potency means the concentration at half of the fitted maximal effect
#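 Infectious HCV cell culture screen: compound-treated cells (1,000/well, pre-plated 4 h) are infected with HCVcc-Cre at roughly 0.5 moi and grown 44 h. Infection is quantified by luciferase signal after 15 min substrate incubation at room temperature.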
# FMDV antiviral: antivirals against foot and mouth disease virus; FMDV antiviral cell-based qHTS; Potency, µM (titrated, usually from 57.9 µM), for the others: top-dose activity change, negative = inhibition, most hits filed as inhibitors; actives 1.2% (n = 410,000); AID 1159524; calls by dose curve; tested in HEK293T cells; further: read-out not given here; potency means the concentration at half of the fitted maximal effect; nearly all actives have a fitted effect of over 45% in size
# * hit, by the source's call; i = inactive; u = inconclusive; x = no result shown; + = active, no number; [ ] = remark or other dose. On the % scale 0 is the no-effect control and ±100 the full control effect.
SMILES,HCMV inh,Vaccinia mCherry,Vaccinia Venus,HCV inhibitor,FMDV antiviral
CC1(C)Cc2c(C#N)c(N3CCN(C(=O)c4ccco4)CC3)nc(-c3ccco3)c2CS1,18.2,x,x,8.91µM*,-26.0%
COc1ccccc1NC(=S)N(Cc1ccco1)Cc1cc2cc(C)ccc2[nH]c1=O,-61.5*,u,u,u,-3.5%
O=C(NCC1CCC2(CCN(Cc3ccccc3O)CC2)O1)C1CCCO1 (stereo unspecified),x,-10.1%,-3.3%,x,-7.5%
Cc1cc(C)nc(Sc2ncnc3sc4c(c23)CCC4)n1,-70.8*,x,x,-21.7%,-18.8%
Cc1c2cnn(-c3ccccc3)c(=O)c2c(C)n1CCCC(=O)Nc1ccc(F)cc1F,-7.7,-1.1%,-10.7%,x,-20.3%
O=C(Cn1c(-c2cccs2)cc2ccccc21)NCCCN1CCN(c2ccccc2F)CC1,-68.3*,-28.5%,-21.7%,x,-18.5%
Clc1ccc(-c2nnc(NCc3ccccc3)c3ccccc23)cc1,-7.1,u,u,u,u
CN(C)S(=O)(=O)c1ccc(-c2csc(N/N=C/c3ccco3)n2)cc1,0.0,u,-17.7%,u,6.31µM*
Cc1[nH]c2ccccc2c1C(=O)CSc1nc2ccccc2c(=O)n1-c1ccccc1F,-88.7*,x,x,x,x
O=C(c1nnsc1S(=O)c1ccc(Cl)cc1)N1CCOCC1 (stereo unspecified),-98.1*,u,u,u,35.5µM*
COc1ccc(Br)cc1CN1CCCC(C(=O)N2CCCCC2)C1 (stereo unspecified),-28.7,x,x,-16.4%,-20.3%
COc1ccc(NC(=S)NC2CCCCCC2)c(OC)c1,-77.2*,-22.2%,-4.2%,u,-0.2%
FC(F)(F)c1ccccc1-c1nc(NCc2cccnc2)c2ccccc2n1,x,x,x,x,-25.4%
COc1ccc(C)c2sc(N(Cc3cccnc3)C(=O)CCc3ccccc3)nc12,+,-16.3%,-5.5%,x,-6.7%
O=C(Nc1ccc(Cc2nc3ccccc3s2)cc1)c1ccncc1,-85.9*,-24.5%,-16.7%,10µM*,-26.6%
CCc1ccccc1NC(=O)Cn1ccn(-c2cc(C)cc(C)c2)c(=O)c1=O,-64.0*,-5.6%,-8.6%,x,2.8%
CCCC(=O)NC(c1ccccc1OC)c1ccc2cccnc2c1O (stereo unspecified),x,10µM*,u,3.55µM*,-12.3%
COc1ccc(C=CC(=O)c2c(OC)cc(OC)c(OC)c2O)cc1,0.1,u,u,-26.2%,17.8µM*
O=[N+]([O-])c1ccc(Sc2ncccn2)c([N+](=O)[O-])c1,-97.2*,u,u,u,14.1µM*
O=C(NC1CCN(Cc2ccccc2)CC1)c1cccc(S(=O)(=O)Nc2ccc(SC(F)F)cc2)c1,-29.6,x,x,2.82µM*,u
CCCCN(CCC(=O)O)c1ccc(/C=C/c2ccnc3ccccc23)cc1,x,u,-7.7%,x,x
CN1C(=O)/C(=C/c2coc3ccc(O)cc3c2=O)SC1=S,-38.3,x,x,5.5%,37.1%
Cc1cccc(OCC(=O)NCc2ccc3c(c2)CCN3C(=O)c2ccccc2)c1,-10.4,-18.2%,-8.5%,x,1.2%
Cc1cc(C)cc(-n2nnc(-c3nc(-c4ccccc4F)no3)c2C)c1,-16.6,-4.7%[7.34 µM],-4.2%[7.34 µM],x,30.9%
CC(C)N1C/C(=C/c2cccnc2)C(=O)/C(=C/c2cccnc2)C1,-36.5,i,-9.4%,u,8.91µM*
SMILES,HCMV inh,Vaccinia mCherry,Vaccinia Venus,HCV inhibitor,FMDV antiviral
CCC(=O)N1CCCc2cc(S(=O)(=O)N3CCC(C(=O)Nc4ccccc4CC)CC3)ccc21,-23.8,-14.4%,-16.0%,x,u
Cc1cccc(NCC(=O)N/N=C\c2ccc[nH]2)c1,18.5,u,8.4%,8.91µM*,0.4%
Oc1cc2c(cc1C(c1ccc(Cl)c(Cl)c1)N1CCCC1)OCO2 (stereo unspecified),-97.0*,u,-6.6%,-23.4%,u
CCN1CCN(c2ncnc3scc(-c4ccc(OC)cc4)c23)CC1,-32.2,-16.9%,-6.1%,-16.0%,-8.4%
C=CCn1c(C)nc2ccccc2c1=O,27.5,-7.4%,-13.5%,13.0%,-17.1%
CN(c1ccccc1)c1ccc(/C=C/[N+](=O)[O-])cc1,-98.7*,-18.8%,-27.0%,u,15.8µM*
COc1cccc(-n2cn[nH]c2=S)c1,14.3,i,4.2%,4.7%,3.0%
O=C1NC(=S)S/C1=C\C=C\c1ccc([N+](=O)[O-])o1,-99.8*,u,u,u,u
COc1cccc(C2c3[nH]c4ccccc4c3CCN2C(=O)c2ccccc2F)c1OC (stereo unspecified),10.2,x,x,-12.4%,-11.6%
CCOC(=O)c1ccc(N2C(=O)c3n[nH]c(-c4cccs4)c3C2c2ccc(OCC)cc2)cc1 (stereo unspecified),-105.2*,u,u,x,-28.0%
O=S(=O)(c1ccc(Oc2ncnc3scc(-c4ccccc4)c23)cc1)N1CCOCC1,-16.3,i,-7.7%,10µM*,-15.4%
CC(=O)Nc1ccc(/C=C2\C=Cc3ccccc32)cc1,x,-13.6%,-22.3%,x,x
Cn1c(SCC(=O)N2CCOCC2)ncc(C(=O)Nc2ccc(F)cc2)c1=O,0.3,i,-6.5%,x,-12.3%
CN1C/C(=C/c2ccc(B(O)O)cc2)C(=O)/C(=C/c2ccc(B(O)O)cc2)C1,x,x,x,x,28.2µM*
Cc1ccc(-c2c(C)n3c4c(=O)n(C)c(=O)n(C)c4nc3n2CCCO)cc1,-73.1*,-25.3%,-25.8%,x,11.2µM*
COC(=O)[C@H]1[C@H](CO)[C@H]2Cn3c(cccc3=O)[C@@H]1N2CC1CC1,-10.3,x,x,x,x
COc1ccccc1C(=O)COC(=O)c1cc([N+](=O)[O-])ccc1N1CCOCC1,-11.5,i,-8.0%,u,7.2%
CC(C)OC(=O)c1c(NC(=O)c2cccc(C(F)(F)F)c2)sc2c1CCCC2,-14.0,-7.5%,-6.4%,x,-14.2%
COc1ccc(/C=C/C(=O)NC(=S)Nc2ccccc2C(=O)NC2CCCCC2)cc1,-11.3,i,-11.6%,25.1µM*,x
CCOc1ccc(/C=C/c2nc(C#N)c(N3CCN(CC)CC3)o2)cc1,-20.1,-18.7%,-13.6%,x,-4.0%
COc1cc(=O)n2c(c1C(=O)NC(C)c1ccco1)CCN(Cc1cc3ccccc3o1)CC2 (stereo unspecified),x,-7.7%,11.8%,x,0.8%
O=S(=O)(c1ccccc1Br)N1CCN(c2nc(-c3cccs3)nc3ccccc23)CC1,x,-12.8%,-8.9%,x,x
